Assay results taken from PubChem BioAssay (NCI).
About 83,000 compounds went through this panel and 20% of them were active in at least one assay; those are over-represented in the sample as a whole.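 Compound tested at a single concentration for 48 hours in 96-well plates; a percent growth value below 10 was scored as active.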 Unmarked numbers belong to inactive results. Activity calls are given as the source filed them.

Test system: HL-60(TB) leukemia
Experiment: NCI-60 one-dose screen, 48 h (100 = growth as untreated, 0 = no growth, -100 = all killed)
Conditions: 10 µM unless noted

Structure (SMILES) | growth
COc1ccc(OC)c(Nc2nc3nonc3nc2Nc2cc(OC)ccc2OC)c1 | 103%
c1ccc(Nc2cc(-c3cccnc3)[nH]n2)cc1 | 89.3%
COc1ccc(C(c2cc(OC)c(OC)c(OC)c2)N2CCCC2)cc1 (stereo unspecified) | 35.5%
COc1ccc(/C=C2/CN(C(=O)c3ccccc3F)C/C(=C\c3ccc(OC)cc3)C2=O)cc1 | 51.4%
COc1nc2c(cc1S(=O)(=O)c1ccccc1)CCc1c-2cnn1Cc1ccccc1 | 26.1%
O=C(Cc1ccc(NC(=O)c2cccc(Cl)c2)cc1)NCc1ccccc1 | -14% (active)
C=C1C[C@H](O)[C@H](Br)C(C)(C)[C@@]12CCC(C)=C(Cl)C2 | -8.6% (active)
Cc1sc2nc3c4ccccc4c(NCCCN(C)C)nn3c(=O)c2c1C | -71% (active)
C=CCOc1ccc2c(c1)CC[C@@H]1[C@@H]2CC[C@@]2(C)[C@H]1CC[C@]2(C)O | 74.6%
CCCCCCCCO | 93.8%
CN(Cc1ccccc1)c1nc(Cl)c(C2CC(c3ccc4c(c3)OCO4)=NN2c2cc(Cl)cc(Cl)c2)s1 (stereo unspecified) | 105%
COC(=O)[C@H](CCCCNC(=O)OCc1ccccc1)NC(=O)[C@@H](NC(=O)Nc1cc(C(F)(F)F)cc(C(F)(F)F)c1)C(C)C | -9.21% [100 µM] (active)
S=C(N/N=C/c1ccccn1)Nc1ccccn1 | -13.7% (active)
COC(=O)/C(CCC=C(C)C)=C1\[C@@H](OC(C)=O)C[C@@]2(C)[C@H]1C[C@@H](O)[C@H]1[C@@]3(C)CC[C@H](NCCO)[C@@H](C)[C@@H]3CC[C@@]12C | 96.4%
Cc1cc(Nc2cc(N3CCN(C)CC3)nc(Sc3ccc(NC(=O)C4CC4)cc3)n2)n[nH]1 | 11.2%
NC(=S)N/N=C(\c1ccc(Cl)cc1)C1CC1 | 75.7%
CC(C)(C)n1cc(-c2ccnc(NCCCNS(=O)(=O)c3cccc4ccccc34)c2)c(-c2cccc(O)c2)n1 | 25.4%
CC(C)c1nc(N(C)S(C)(=O)=O)nc(-c2ccc(F)cc2)c1/C=C/C(=O)C[C@@H](O)CC(=O)O | 106%
CC12CCC3C(CCC4CC(=O)/C(=C\O)CC43C)C1CCC(=O)O2 (stereo unspecified) | 111%
COc1ccc(C2=Nn3c(nnc3-c3cc(Cl)cc(Cl)c3Cl)SC2)cc1 | -32% (active)
CC1SC(c2ccc(N(C)C)cc2)N(NC(=O)C(O)(c2ccccc2)c2ccccc2)C1=O (stereo unspecified) | 84.2%

Structure (SMILES) | growth
COc1ccc2[nH]cc(C3(c4c[nH]c5ccc(OC)cc45)C(=O)Nc4ccc(F)cc43)c2c1 | -40.3% (active)
COc1ccc(-c2cc(-c3ccc(Cl)cc3)nc(SCCCC(=O)NO)n2)cc1OC | -32.4% (active)
COc1ccc(C2CC(c3ccccc3)=NN2C(=O)c2cc(OC)c(OC)c(OC)c2)cc1O (stereo unspecified) | -29.3% (active)
CCOC(=O)C1=CCC(n2cc(F)c(=O)[nH]c2=O)O1 (stereo unspecified) | 83.6%
CN(C)c1ccc(/C=C/C(=O)c2ccc(Nc3nc(Nc4ccc(F)cc4)nc(Nc4ccc(Cl)cc4)n3)cc2)cc1 | -70.5% (active)
CCN1CCN(C(=O)[C@]23CC[C@@H](C)[C@H](C)[C@@H]2C2=CC[C@@H]4[C@@]5(C)C/C(=C/c6cccnc6)C(=O)C(C)(C)[C@@H]5CC[C@@]4(C)[C@]2(C)CC3)CC1 | -38.2% (active)
Cc1ccc(C(=O)Nc2ccc(CN3CCN(C)CC3)c(C(F)(F)F)c2)cc1C#Cc1cnc(N)c2ccc(C#N)cc12 | 30.9%
COc1ccc2c(c1)c(-c1nc(-c3c[nH]c4ncccc34)cs1)cn2CCN | 41.2%
CCN(CC)c1ccc(C(O)C2=CC(=O)c3ccccc3C2=O)cc1 (stereo unspecified) | -1.99% (active)
Cc1ccccc1NC(=O)Oc1ccc(Cl)cc1C(=O)c1ccccc1 | 103%
COc1ccc(/C=C2\CN(C(=O)CCN3CCC(=NO)CC3)C/C(=C\c3ccc(OC)cc3)C2=O)cc1 | -14.4% (active)
CCCCC#Cc1c(I)n(C)c(=O)[nH]c1=O | -10.8% (active)
COc1cc(C2CC(c3ccc(Cl)cc3)=NN2C(C)=O)ccc1Oc1ccnc2cc(Cl)ccc12 (stereo unspecified) | 110%
COc1c(F)cc(-n2c(C(=O)N3CC(F)C3)cc3cccnc32)cc1F | 98.3%
O=C(CN1CCNCC1)N1CCOCC1 | 68.5%
CC(C)NS(=O)(=O)c1cccc(-c2ccc3c4c(n(CCCN(C)C)c(=O)c3c2)-c2ccccc2C4=O)c1 | 65.3%
COC(=O)/C=C1\SC(=Nc2ccc(F)cc2)N(CCc2c[nH]c3ccccc23)C1=O | 73.7%
N#C/C(=C\NC(=S)N=Nc1c(O)[nH]c2ccccc12)c1nc2ccccc2s1 | 103%
COc1cc(-c2nc3ccccc3[nH]2)ccc1OCc1nnc(-c2ccc(Br)cc2)o1 | 84.2%
CN(C)C(=O)OCc1ccc2c(Cl)cc(Cl)c(O)c2n1 | 18.8%
O=C(Nc1ccc(C2=NCCCN2)cc1)c1ccc(C(=O)Nc2ccc(C3=NCCCN3)cc2)nc1 | 79%

Structure (SMILES) | growth
O=C1CC(N2C(=O)/C(=C/C(Cl)=C\c3ccc([N+](=O)[O-])cc3)SC2=S)C(=O)N1c1ccc(O)cc1 (stereo unspecified) | -18.7% (active)
C/C=C/C=N/NC(=S)Nc1ccccc1 | 81.7%
O=C1c2ccccc2OC=C(c2ccccc2)N1CCCCN1CCCCC1 | 58.1%
Fc1ccc(Nc2ccc3c(OCCCN4CCOCC4)cccc3n2)cc1F | 85.3%
Cc1ccc(/C=C(/C#N)n2nnc3ncccc32)cc1 | 0.0853% (active)
C/C(=C(/c1ccccc1)c1ccc(OCC(O)CNCCN2CCOCC2)cc1)c1ccccc1 (stereo unspecified) | 29%
COc1cc(-c2ccc(-c3ccc(C(=N)N)s3)s2)cc(OC)c1OC | -56.6% (active)
Cn1c2c(c(=O)[nH]c1=O)NC1=C(C(=O)c3ccccc31)C1(C=C(O)c3ccccc31)N2 (stereo unspecified) | 109%
O=C(C1=Cc2cc3ccccc3n2Cc2cnnn21)c1ccc(O)cc1 | 41.7%
COc1ccc(Cl)cc1Nc1nc(C(F)(F)F)ccc1C(=O)N/N=C/c1ccc([N+](=O)[O-])cc1 | -10.8% (active)
COc1ccc(-c2cc(-c3cccc(NS(C)(=O)=O)c3)nc(N)c2C#N)cc1 | 0.807% (active)
CCOC(=O)c1ccoc1 | 118%
COc1ccc(S(=O)(=O)N2CC3(COC3)C2)cc1NC(=O)c1[nH]c(C)c2c1CCCCC2=O | -11% (active)
O=C(C[Si](CC(=O)c1cccc(C(F)(F)F)c1)CC(=O)c1cccc(C(F)(F)F)c1)c1cccc(C(F)(F)F)c1 | -40.8% (active)
OCC(CO)(CCl)CCl | 96.3%
C#CC[C@@H]1C[C@]2(C)[C@H]3CC=C4[C@H]5[C@@H](C)[C@H](C)CC[C@]5(C(=O)NCCCN5CCN(CCCN)CC5)CC[C@@]4(C)[C@]3(C)CC[C@H]2C(C)(C)[C@H]1OC(C)=O | -55.9% (active)
N#C/C(=C\c1ccc([N+](=O)[O-])cc1)n1nnc2cc(F)c(F)cc21 | -27% (active)
CC(=O)c1c(O)c(C)c(O)c2c1OC1=CC(=O)C(C(C)=O)C(=O)C12C (stereo unspecified) | 45.4%
CCN1C(=O)N(CC)C2C1NN=c1s/c(=C3\C(=O)N(CC(C)(C)C)c4ccccc43)c(=O)n12 (stereo unspecified) | -26.1% (active)
Cc1cc(=O)oc2cc(OC(=O)CN3CCN(C)CC3)ccc12 | 122%
COc1ccc2nc(-c3ccc(Cl)cc3)cc(-c3nnc(SCC(=O)Nc4ccc(C(C)=O)cc4)n3-c3ccccc3)c2c1 | 99.3%

Structure (SMILES) | growth
COC(=O)N[C@H]1CCc2c(Cl)c(OC)c(OC)c(OC)c2-c2ccc(SC)c(=O)cc21 | -42.4% (active)
CCCCCCCCCCCCCCCCCC1=NCCCN1CCO | 106%
COc1c(C(C)=O)c(OCCCCOc2c(C(C)=O)c(OC)c3ccoc3c2OC)c(OC)c2occc12 | 57.4%
COc1ccc(/C=c2\nc3n(-c4ccccc4)c4nc5c6c(sc5c(=N)n4n-3c2=O)CCCC6)cc1 | 101%
O=C1/C(=C/c2ccc([N+](=O)[O-])s2)Oc2ccccc21 | -7.99% (active)
NC(C(=O)O)C(O)c1ccc(OCc2ccccc2)c(OCc2ccccc2)c1 (stereo unspecified) | 105%
CNC(=O)c1c(NC(=O)c2ccc(C(C)(C)C)cc2)sc2c1CCC(=O)C2 | -13.2% (active)
CCN(CC)C(=S)SCCO | 102%
O=C(Nc1ccc(F)c(Cl)c1)Nc1ccc(Cl)c(Cl)c1 | 25%
N#C/C(=C(/O)CCCO)c1nc2ccccc2c(=O)[nH]1 | 102%
COc1ccc(Br)cc1NC(=O)Nc1cccc2c1ccn2Cc1ccnc(N)c1 | 10.5%
O=C1C(Cl)=C(N/N=c2/[nH][nH]/c(=N/NC3=C(Cl)C(=O)c4ccccc4C3=O)c3ccccc23)C(=O)c2ccccc21 | 39.5%
CCn1cc(-c2ccnc3[nH]c(-c4cccc(CN(C)C)c4)cc23)c(-c2ccc(NC(=O)N(C)C)cc2)n1 | -40.6% (active)
COc1cccc(Cc2cc(-c3ccccc3)nn(CC(=O)c3ccccc3)c2=O)c1 | 69.4%
Cn1c2ccccc2c2c3c(c4c5ccccc5[nH]c4c21)C(=O)N(N)C3=O | 81.8%
CC1=C(O)C(=O)C(c2c(C)cc(C)c(Br)c2C)=C(O)C1=O | 53.4%
CCCCCCCCCCCCCCCC[N+]1(C)CCOCC1 | -59.5% (active)
O=S(=O)(Nc1ccc(Cl)c(F)c1)c1ccc(-c2cnc(C3CC3)o2)cc1 | 0.942% (active)
